Results filed as inconclusive are left out. A number with no mark means an inactive call. The source made the active and inactive calls. The call rests on the fitted dose curve; in most records, active means well fitted curve in the direction sought with a large enough effect; inconclusive means small, poorly fitted or top-dose-only effect, or another doubt; inactive means no such curve, though single readings can be large or run the other way.
Each compound was assayed against Relaxin receptor 1 (Homo sapiens) (UniProt Q9HBX9) (assay: qHTS Assay for Agonists of the Relaxin Receptor RXFP1: RXFP1 SAR). Settings: HEK293T-RXFP1 cAMP TR-FRET, 30 min; efficacy: active compounds read high.
Sequence of Relaxin receptor 1 (Homo sapiens) (Q9HBX9 whole entry, looked up): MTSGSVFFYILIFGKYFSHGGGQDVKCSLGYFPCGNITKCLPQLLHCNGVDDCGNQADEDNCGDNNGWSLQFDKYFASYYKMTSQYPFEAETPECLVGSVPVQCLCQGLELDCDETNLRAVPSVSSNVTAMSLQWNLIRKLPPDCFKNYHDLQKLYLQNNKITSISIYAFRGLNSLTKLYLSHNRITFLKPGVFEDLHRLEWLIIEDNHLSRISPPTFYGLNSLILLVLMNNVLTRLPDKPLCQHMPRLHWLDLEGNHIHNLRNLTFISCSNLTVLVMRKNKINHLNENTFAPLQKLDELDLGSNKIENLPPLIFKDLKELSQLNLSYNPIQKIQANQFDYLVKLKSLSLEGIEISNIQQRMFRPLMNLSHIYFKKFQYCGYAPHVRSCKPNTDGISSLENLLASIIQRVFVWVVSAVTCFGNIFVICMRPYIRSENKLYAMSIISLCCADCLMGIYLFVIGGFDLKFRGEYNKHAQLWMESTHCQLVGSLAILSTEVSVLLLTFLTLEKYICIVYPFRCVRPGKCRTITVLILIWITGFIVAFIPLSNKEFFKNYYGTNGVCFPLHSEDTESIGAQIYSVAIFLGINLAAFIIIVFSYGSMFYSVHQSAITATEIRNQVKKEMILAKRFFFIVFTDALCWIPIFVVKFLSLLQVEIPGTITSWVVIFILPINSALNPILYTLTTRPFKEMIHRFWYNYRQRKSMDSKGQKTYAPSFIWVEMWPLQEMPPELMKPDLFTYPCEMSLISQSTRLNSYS
Text: The relaxin hormone is involved in the variety of biological functions in normal tissues and diseases. The role of relaxin is well-established in female reproduction and parturition, mammary gland and endometrial development, maintenance of myometrial quiescence during pregnancy. Relaxin signaling through its G protein-coupled receptor (GPCR) RXFP1 results in ECM remodeling through regulation of collagen deposition, cell invasiveness, proliferation and overall tissue homeostasis. […] Recombinant human relaxin (rhRlx) is currently being tested in clinical trials as a protective agent in congestive heart failure, in treating severe preeclampsia, and as an anti-fibrotic agent in systemic sclerosis. Upon relaxin binding RXFP1 activation leads to the activation of adenylate cyclase (AC) via Gs. cAMP will activate PKA, which phosphorylates many signaling proteins. Thus, detection of cAMP increase is an easy and reliable indication of relaxin receptor activation. To screen for agonists of the relaxin receptor, a HEK293T cell line stably transfected with RXFP1 was used. RXFP1 activation was assayed by changes in cAMP levels as detected with a time-resolved fluorescence energy transfer (TR-FRET) cAMP detection kit. NIH Chemical Genomics Center [NCGC] NIH Molecular Libraries Probe Production Centers Network [MLPCN] MLPCN Grant: R03 MH085705-01A1 Assay Submitter (PI): Alexander Agoulnik
This is a cell-based assay for cAMP second messenger response to screen for agonists of the RXFP1 receptor. The assay was conducted in the presence of a PDE4 inhibitor (Ro 20174). The cells were lysed and the cAMP levels were measured with a TR-FRET cAMP kit. Presence of cAMP in the cell lysate disrupts binding between the cryptate-labeled anti-cAMP and d2-labeled cAMP pair, leading to a decrease in the TR-FRET signal. Data were normalized to the controls for basal activity (buffer only) and 100% activity (29 nM porcine relaxin). The EC50 values were determined from concentration-response data modeled with the standard Hill equation 1536-well assay protocol for the HEK293 RXFP1 cAMP assay: (1) Add 3 ul HEK293 RXFP1 cell culture. 2000 cells/well in DMEM/F12, 10% FBS, 1x Pen/Strep (dispensed offline with MultiDrop Combi). (2) Incubate 16-24 hr at 37C, 5% CO2. (3) Add 1 ul 400uM Ro20174 in DPBS, 0.05% BSA, 0.005% Tween 20. (3) Add 23 nl compounds in DMSO solution. Final concentration was 0.5 - 58 uM. (4) Incubate 30 min at 37C, 5% CO2. (5) Add 1 ul cAMP-d2 in lysis buffer (HTRF cAMP HiRange kit, CisBio). (6) Add 1 ul anti-cAMP antibody-cryptate in lysis buffer (HTRF cAMP HiRange kit, CisBio). (7) Incubate 30 min at room temperature. (6) Detect the assay plate in a ViewLux plate reader (PerkinElmer) with Ex=320 nm, Em1=615 nm and Em2=665 nm. Keywords: relaxin, RXFP1, RXFP2, G-protein coupled receptor, cAMP, agonist, high throughput screening, MLSMR, MLSCN, NIH Roadmap, qHTS and NCGC
With CCOc1ccccc1C(=O)NCCC(=O)Nc1cccc(S(=O)(=O)C(F)(F)F)c1 the Potency was 4710 nM (active). CCCOc1ccccc1C(=O)Nc1ccccc1C(=O)Nc1cccc(S(=O)(=O)C(F)(F)F)c1 was tested, and the Potency was 52.9 nM (active). In the case of CC(C)Oc1ccccc1C(=O)Nc1ccccc1C(=O)Nc1cccc(C(F)(F)F)c1, the Potency is reported as 471 nM (active). O=C(Nc1cccc(SC(F)(F)F)c1)c1ccccc1NC(=O)C1CCCCC1 was tested, and the Potency was 1880 nM (active). For O=C(Cc1ccccc1)Nc1ccccc1C(=O)Nc1cccc(C(F)(F)F)c1, the Potency was 8380 nM (active). With O=C(NCc1ccco1)c1ccccc1NC(=O)c1ccccc1NC(=O)C1CCCCC1 the Potency was 9400 nM (active). With CC(C)(C)c1cccc(NC(=O)c2ccccc2NC(=O)C2CCCCC2)c1 the Potency was 2650 nM (active). In the case of CCOc1ccccc1C(=O)Nc1cnccc1C(=O)Nc1cccc(S(=O)(=O)C(F)(F)F)c1, the Potency is reported as 2970 nM (active). O=C(Nc1cccc([N+](=O)[O-])c1)c1ccccc1NC(=O)C1CCCCC1 was tested, and the Potency was 5930 nM (active). In the case of CCOc1ccccc1C(=O)Nc1ccncc1C(=O)Nc1cccc(S(=O)(=O)C(F)(F)F)c1, the Potency is reported as 747 nM (active). O=C(Nc1ccccc1C(=O)Nc1cccc(C(F)(F)F)c1)c1ccccc1Cl was tested, and the Potency was 3740 nM (active). COc1ccccc1C(=O)Nc1ccccc1C(=O)Nc1cccc(C(F)(F)F)c1 was tested, and the Potency was 334 nM (active). CCOc1ccccc1-c1nc2c(C(=O)Nc3cccc(S(=O)(=O)C(F)(F)F)c3)cccc2[nH]1 showed an efficacy of 4.9%. With O=C(Nc1cccc(-c2ccccc2C(F)(F)F)c1)c1ccccc1NC(=O)C1CCCCC1 the Potency was 2650 nM (active).

Source: PubChem BioAssay AID602256 (National Center for Advancing Translational Sciences (NCATS), 2012)
